Measured potencies and affinities stand elsewhere. The source made the active and inactive calls.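 How the source made its calls: active means fitted half-maximal dose no more than twice the top valid tested dose, for compounds that lower signal; inconclusive means fit invalid, or curve flat with activity between -70 and -30; inactive means potency past limit, curve flat within ±30, or signal increasing.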
target: NAD-dependent protein deacylase sirtuin-5, mitochondrial (Homo sapiens) (UniProt Q9NXA8); assay: blockers of sirtuin-5 peptide desuccinylation – biochemical, fluorescence imaging, cherry-pick, set 6, dose response (AID 720597); conditions: Purified SirT5, succinyl-peptide-AMC/trypsin fluorescence; series mostly up to 15 µM;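 further: lower AMC signal can also come from blocking the trypsin step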
Sequence (Q9NXA8 whole entry, looked up): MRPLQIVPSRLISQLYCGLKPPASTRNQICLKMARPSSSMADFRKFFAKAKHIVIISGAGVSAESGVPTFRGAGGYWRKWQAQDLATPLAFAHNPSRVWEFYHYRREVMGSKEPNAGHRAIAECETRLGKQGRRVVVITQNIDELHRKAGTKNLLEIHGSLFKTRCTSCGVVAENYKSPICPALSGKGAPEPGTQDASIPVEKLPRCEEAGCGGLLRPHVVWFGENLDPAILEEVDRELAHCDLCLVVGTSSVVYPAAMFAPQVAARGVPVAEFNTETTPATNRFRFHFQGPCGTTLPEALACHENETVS

| SMILES | outcome |
| --- | --- |
| C[C@@H]1CN([C@@H](C)CO)C(=O)Cc2cc(NC(=O)CCCCCC(=O)Nc3ccccc3N)ccc2O[C@@H]1CN(C)Cc1ccc(Oc2ccccc2)cc1 | inactive |
| C/C=C/c1ccc2c(c1)O[C@H](CN(C)Cc1cccc(F)c1)[C@H](C)CN([C@@H](C)CO)S2(=O)=O | inactive |
| COc1ccc(NC(=O)N(C)C[C@H]2Oc3c(NS(C)(=O)=O)cccc3C(=O)N([C@@H](C)CO)C[C@H]2C)cc1 | inactive |
| COCC(=O)Nc1ccc2c(c1)C(=O)N(C)C[C@@H](OC)[C@H](C)CN(Cc1ccccn1)[C@H](C)CO2 | inactive |
| Cn1cnc(CCNC(=O)C[C@@H]2CC[C@@H]3[C@H](COC[C@@H](O)CN3C(=O)Nc3ccc(Cl)cc3)O2)c1 | inactive |
| NC(=O)NCC#Cc1ccc2c(c1)[C@]1(C(=O)N2)[C@H](c2ccccc2OCCO)N2[C@H](c3ccccc3)[C@H](c3ccccc3)OC(=O)[C@H]2[C@@H]1C(=O)N1CCN(c2ncccn2)CC1 | inactive |
| CC(C)CC#Cc1ccc2c(c1)O[C@@H](CN(C)C(=O)NC1CCCC1)[C@H](C)CN([C@H](C)CO)S2(=O)=O | inactive |
| C[C@@H]1CN([C@H](C)CO)S(=O)(=O)c2ccc(C#Cc3ccccn3)cc2O[C@@H]1CN(C)Cc1cccc(F)c1 | inactive |
| CNC[C@@H]1Oc2ccc(NC(=O)Nc3ccc(F)cc3)cc2CC(=O)N([C@@H](C)CO)C[C@@H]1C | inactive |
| COc1ccc(S(=O)(=O)Nc2ccc3c(c2)C(=O)N([C@@H](C)CO)C[C@@H](C)[C@@H](CN(C)Cc2ccc(C(F)(F)F)cc2)OCCCC[C@@H](C)O3)cc1 | inactive |
| C[C@H]1CN([C@@H](C)CO)C(=O)c2c(c3ccccc3n2C)-c2ccccc2CO[C@@H]1CN(C)Cc1ccc2c(c1)OCO2 | inactive |
| CCCC#Cc1ccc2c(c1)O[C@@H](CN(C)CC1CCOCC1)[C@H](C)CN([C@H](C)CO)S2(=O)=O | inactive |
| COc1ccc(S(=O)(=O)N(C)C[C@H]2OCCCC[C@H](C)Oc3ccc(NS(=O)(=O)c4ccc(F)cc4)cc3C(=O)N([C@H](C)CO)C[C@H]2C)cc1 | inactive |
| CC(C)CC#Cc1ccc2c(c1)O[C@@H](CN(C)S(=O)(=O)c1cccc(F)c1)[C@@H](C)CN([C@H](C)CO)S2(=O)=O | inactive |
| COc1cccc(S(=O)(=O)N(C)C[C@H]2Oc3cc(C4=CCCC4)ccc3S(=O)(=O)N([C@H](C)CO)C[C@H]2C)c1 | inactive |
| C[C@H]1CN([C@@H](C)CO)S(=O)(=O)c2ccc(/C=C/c3ccccc3)cc2O[C@@H]1CN(C)Cc1ccccc1 | inactive |
| O=C(NCC[C@H]1CC[C@@H](NS(=O)(=O)c2cccc(F)c2)[C@H](CO)O1)C1CCOCC1 | inactive |
| COc1cccc(CNC(=O)C[C@H]2CC[C@H]3[C@H](COc4ccc(NS(=O)(=O)c5ccccc5F)cc4C(=O)N3C)O2)c1 | inactive |
| C[C@H]1CN([C@@H](C)CO)C(=O)c2cc(C#CCN(C)C)cnc2O[C@H]1CN(C)Cc1ccncc1 | inactive |
| C[C@H](CO)N1C[C@H](C)[C@@H](CN(C)C(=O)Nc2cc(F)ccc2F)Oc2cc(/C=C/c3ccccc3)ccc2S1(=O)=O | inactive |

| SMILES | outcome |
| --- | --- |
| C[C@@H]1CN([C@H](C)CO)C(=O)c2cc(C#CCN(C)C)cnc2O[C@H]1CN(C)Cc1ccncc1 | inactive |
| COc1ccc(NC(=O)Nc2ccc3c(c2)C(=O)N([C@@H](C)CO)C[C@H](C)[C@@H](CN(C)Cc2ccccc2)OCCCC[C@H](C)O3)cc1 | inactive |
| C[C@H](CO)N1C[C@H](C)[C@H](CN(C)S(=O)(=O)c2cccc(F)c2)Oc2ncc(C#CC3CCCCC3)cc2C1=O | inactive |
| C[C@@H]1CN([C@H](C)CO)C(=O)c2cccc(NC(=O)c3ccncc3)c2O[C@H]1CN(C)S(C)(=O)=O | inactive |
| CC(=O)NC[C@@H]1[C@@H](c2ccc(-c3ccccc3F)cc2)[C@@H](CO)N1CCC(F)(F)F | inactive |
| COc1ccc(NC(=O)N(C)C[C@@H]2OCc3ccccc3-c3c(n(C)c4ccccc34)C(=O)N([C@@H](C)CO)C[C@@H]2C)cc1 | inactive |
| C[C@H](CO)N1C[C@H](C)[C@@H](CN(C)Cc2ccc(Oc3ccccc3)cc2)Oc2ccc(NC(=O)Cc3ccccc3)cc2C1=O | inactive |
| Cc1ccc(-c2cnc3c(c2)C(=O)N([C@H](C)CO)C[C@H](C)[C@@H](CN(C)Cc2ccccc2F)O3)cc1 | inactive |
| C[C@@H]1CN([C@H](C)CO)C(=O)c2cc(-c3ccc(F)cc3)cnc2O[C@H]1CN(C)C(=O)Cc1ccccn1 | inactive |
| C[C@@H]1CN([C@@H](C)CO)C(=O)c2cc(NC(=O)Cc3ccccc3)ccc2O[C@H]1CN(C)Cc1ccc(Oc2ccccc2)cc1 | inactive |
| C[C@@H]1CN([C@H](C)CO)S(=O)(=O)c2ccc(C#C[C@@H](C)O)cc2O[C@H]1CN(C)Cc1ccc(-c2ccccc2)cc1 | inactive |
| CN(C)CC#Cc1ccc([C@@H]2[C@@H](CO)N3CCCCN(C(=O)CN(C)C)C[C@H]23)cc1 | inactive |
| COc1cccc(-c2cn(CC[C@@H]3CC[C@H](NC(=O)CC4CC4)[C@@H](CO)O3)nn2)c1 | inactive |
| CC(C)CC#Cc1ccc2c(c1)O[C@H](CN(C)C(=O)C1CCCCC1)[C@H](C)CN([C@@H](C)CO)S2(=O)=O | inactive |
| COc1ccc(S(=O)(=O)Nc2ccc3c(c2)CC(=O)N([C@@H](C)CO)C[C@H](C)[C@H](CN(C)Cc2ccc(C(F)(F)F)cc2)O3)cc1 | inactive |
| C[C@@H]1CN([C@H](C)CO)S(=O)(=O)c2ccc(C#Cc3ccc(F)cc3)cc2O[C@H]1CN(C)C(=O)NC1CCCCC1 | inactive |
| C[C@H](CO)N1C[C@H](C)[C@H](CN(C)S(=O)(=O)c2ccc(F)cc2)Oc2cc(C3=CCCCC3)ccc2S1(=O)=O | inactive |
| CC(C)CC#Cc1ccc2c(c1)O[C@H](CN(C)C(=O)C1CCCCC1)[C@@H](C)CN([C@@H](C)CO)S2(=O)=O | inactive |
| C[C@@H]1CN([C@@H](C)CO)S(=O)(=O)c2ccc(C3=CCCCC3)cc2O[C@@H]1CN(C)C(=O)Cc1ccccc1 | inactive |

Reference: PubChem BioAssay AID720597 (Broad Institute, 2013)
